13 compounds from PubChem BioAssay can be followed below.

The nature of the assay: viability loss with induced miR-34 in A549 – imaging, A549 dox-inducible miR-34, nuclei and caspase counts, primary screen (AID 1347080). Also: test concentration not given here. Conditions: A549 miR-34 inducible, Hoechst nuclei count, 48 h; measured here: total cells with miR-34 induction; stronger effect = lower value.
With `CCCCCC(=O)/C=C/[C@H]1[C@H](O)CC(=O)[C@@H]1CCCCCCC(=O)O`, the cell count amounted to 5840.
`CCCCC[C@](C)(O)/C=C/[C@@H]1[C@@H](C/C=C\CCCC(=O)OC)[C@@H](O)C[C@H]1O` gave a cell count of 6340.
`CCCCC/C=C\C/C=C\CCCCCCCC(=O)OCC` displayed a cell count of 4750.
In the case of `CCCCC[C@H](O)C/C=C1/C(=O)C[C@H](O)[C@@H]1C/C=C\CCCC(=O)O` it was 5280; in that of `CCCCCCC[C@H](O)/C=C/[C@@H]1[C@@H](C/C=C\CCCC(=O)O)[C@@H](O)C[C@H]1O`, 6150; in that of `CCCCC[C@H](O)/C=C/[C@@H]1[C@H]2C/C(=C\CCCC(=O)O)C[C@H]2C[C@H]1O`, 6140.
As for `CCCCCCCCCCCCCCCC(=O)OC[C@@H](O)COP(=O)([O-])OCC[N+](C)(C)C`, the cell count came out at 5910.
In the case of `CCCCC[C@H](O)/C=C/[C@H]1C(=O)C[C@H](O)[C@@H]1C/C=C\CCCC(=O)OCC(O)CO` (stereo partly drawn) it was 6090; in that of `CCCCCCC(Sc1nc(Cl)cc(NCc2ccc(-c3ccccc3)cc2)n1)C(=O)O` (stereo not drawn), 6140.
To `CC(C)OC(=O)CCC/C=C\C[C@@H]1[C@@H](/C=C/C(=O)COc2cccc(C(F)(F)F)c2)[C@H](O)C[C@@H]1O` belongs 6150; to `COc1cc([C@@H]2c3cc4c(cc3[C@@H](OC3OC5COC(C)OC5C(O)C3O)[C@H]3COC(=O)[C@H]23)OCO4)cc(OC)c1O` (stereo partly drawn), 1840; to `O=C(O)CCC/C=C/C[C@@H]1[C@@H](/C=C/[C@@H](O)COc2cccc(C(F)(F)F)c2)[C@H](O)C[C@@H]1O`, 6470.
In the case of `c1ccc(C(OC2CCN(CCCc3nn[nH]n3)CC2)c2ccccc2)cc1`, the cell count was 5840.
